This is one part of a sample in which hits are shown more often than they occur.
NOMO-1 viab = STK33 inhibitor candidate reducing NOMO-1 cell viability; NOMO-1 AML viability, CellTiter-Glo luminescence, 72 h; inhibition, % (concentration not given with the values); AID 2330; hit rate 7.5% among 37,000; in the data active = inhibition above about 80%; inconclusive = no clear call, values can overlap the other calls
PD-1 reverse act = activators reversing PD-1 mediated T-cell inhibition; primary human CD4 T cells, PD-L1 beads, CellTiter-Glo 96 h; activation, % (no concentration beside the values); 29,000 tested, under 10 active; call rule not given here;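 note: 0% = median vehicle wells and 100% = positive control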
STK33 kin inh = blocks human STK33 kinase activity; Q9BYT3; ADP-Glo luminescence, MBP substrate; inhibition, % at 12.5 µM; hit rate 0.44% among 27,000; in the data active = inhibition above about 20%; inconclusive = no clear call, values can overlap the other calls
Target sequence (Q9BYT3 whole entry, looked up): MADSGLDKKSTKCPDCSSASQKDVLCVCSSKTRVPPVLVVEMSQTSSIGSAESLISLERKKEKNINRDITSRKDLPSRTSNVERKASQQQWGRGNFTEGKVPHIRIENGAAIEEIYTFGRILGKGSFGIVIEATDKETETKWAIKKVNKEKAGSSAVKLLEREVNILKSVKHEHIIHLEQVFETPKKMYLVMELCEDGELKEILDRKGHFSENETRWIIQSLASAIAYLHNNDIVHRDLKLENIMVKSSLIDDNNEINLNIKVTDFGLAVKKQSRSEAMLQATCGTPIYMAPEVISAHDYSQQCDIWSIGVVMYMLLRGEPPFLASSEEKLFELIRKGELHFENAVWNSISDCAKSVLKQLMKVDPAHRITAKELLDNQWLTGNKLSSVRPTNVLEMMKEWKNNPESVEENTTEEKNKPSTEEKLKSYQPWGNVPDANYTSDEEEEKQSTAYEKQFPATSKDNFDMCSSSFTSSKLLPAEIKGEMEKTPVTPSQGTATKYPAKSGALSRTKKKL
Numbers without * were called inactive; u = inconclusive; x = no result shown; ! = repeats disagree.

SMILES	NOMO-1 viab	PD-1 reverse act	STK33 kin inh
Cc1ccc(C(=O)N(Cc2nc(-c3ccc(Cl)cc3)no2)C(C)C)cc1[N+](=O)[O-]	11.5	0.6	9.8
CC1=CC2OC3[C@H](O)C[C@](C)([C@@]2(CO)CC1=O)[C@]31CO1 (stereo not given in full)	118.5*	-1.7	-2.5
C[C@H]1CN([C@@H](C)CO)C(=O)c2cc(NC(=O)Nc3cccc4ccccc34)ccc2O[C@H]1CN(C)Cc1ccc(Cl)c(Cl)c1	u	-2.2	1.3
COc1ccc(NC(=O)CSc2nc3ccc([N+](=O)[O-])cc3[nH]2)cc1	27.5	x	1.0
Cc1ccc(NC(=O)Cn2cnc3sc(C(=O)Nc4ccccc4)c(C)c3c2=O)cc1	-3.9	1.4	2.1
CC(C)S(=O)(=O)c1csc(NC(=O)Nc2cc(C(F)(F)F)cc(C(F)(F)F)c2)c1Cl	112.7*	-16.7	0.5
CCn1c(SCC(=O)Nc2ccc3c(c2)OCCO3)nnc1-c1cccc(Cl)c1	14.6	1.1	-1.3
COc1ccc(NC(=O)Cn2nnc(-c3ccccc3Cl)n2)cc1Cl	-8.2	x	-0.3
CCOC(=O)N1CCc2c(sc3ncn(Cc4ccc(Cl)cc4)c(=O)c23)C1	51.3	0.3	x
C[C@H](CO)N1C[C@H](C)[C@H](CN(C)Cc2ccc(Oc3ccccc3)cc2)Oc2ccc(NS(=O)(=O)c3ccc(Cl)cc3)cc2CC1=O	116.4*	1.0	2.2
Cc1c(Cl)cccc1NC(=O)CN1CCC(C(N)=O)(N2CCCCC2)CC1	25.9	0.9	-3.2
C[C@@H]1CN([C@@H](C)CO)C(=O)c2cc(NC(=O)Nc3ccc(F)cc3)ccc2O[C@@H]1CN(C)Cc1ccc(-c2ccccc2)cc1	115.4*	-1.3	x
CC1=C(C(=O)Nc2ccccc2C)C(c2ccccc2OCc2ccccc2)n2ncnc2N1 (stereo not given)	-23.6	-0.3	0.5
C[C@@H]1CN([C@H](C)CO)C(=O)Cc2cc(NS(C)(=O)=O)ccc2O[C@@H]1CN(C)Cc1ccc(C(=O)Nc2ccccc2N)cc1	36.4	1.0	x
FC(F)(F)C1CCN(c2ncccc2NC(=S)Nc2ccc(Cl)cc2)CC1	39.8	0.1	x
O=C(O)CNc1ncnc2oc(-c3ccccc3)c(-c3ccccc3)c12	9.6	-5.2	43.4*
COC(=O)c1cc(C(=O)OC)cc(-n2c(C)cc(C(=O)CSc3nc(C)cc(C)c3C#N)c2C)c1	23.2	0.7	-6.6
C[C@H](CO)N1C[C@H](C)[C@H](CN(C)Cc2ccc(-c3ccccc3)cc2)Oc2c(NC(=O)Nc3ccc(C(F)(F)F)cc3)cccc2C1=O	82.1*	-2.0	x
COc1ccc(OC)c(NC(=O)COc2ccc3c4c(c(=O)oc3c2)CCC4)c1	12.5	0.7	6.6
N#Cc1cccc(CSc2nnc(SCc3cccc(C#N)c3)s2)c1	16.9	0.7	x
COc1ccc(CN(C)C[C@@H]2Oc3c(NC(=O)Nc4ccc(C(F)(F)F)cc4)cccc3C(=O)N([C@H](C)CO)C[C@H]2C)cc1	104.5*	-6.1	x
Cc1cccc(C)c1N(CC(=O)Nc1ccc(Br)cc1)S(C)(=O)=O	0.0	-1.3	2.3
Cc1ccc(S(=O)(=O)Nc2ccc3c(c2)C(=O)N([C@@H](C)CO)C[C@@H](C)[C@H](CN(C)Cc2ccc(Cl)c(Cl)c2)O3)cc1	88.7*	0.7	x
NC(=O)OCC(O)COc1ccc(Cl)cc1 (stereo not given)	20.4	x	-0.8
O=C1CCCC(O)=C1C=Nc1cccc2ccccc12	42.5	-0.5	x
SMILES	NOMO-1 viab	PD-1 reverse act	STK33 kin inh
COC(=O)c1ccc(NC(=O)CN(C)S(=O)(=O)c2cc(Cl)ccc2Cl)cc1	-17.2	1.2	-4.0
O=C1c2ccccc2C(=O)N1CC1CCN(Cc2ccc(OCCO)cc2)CC1	x	x	0.6
CC(C(=O)Nc1ccccc1Br)N(c1ccc(Cl)cc1)S(C)(=O)=O (stereo not given)	-1.8	-0.5	1.7
COc1cc(C2NC(=S)NC(C)=C2C(=O)Nc2ccccc2C)c(Br)cc1OCC(=O)O (stereo not given)	15.4	-0.3	-1.7
O=C(CSc1n[nH]c(-c2ccncc2)n1)Nc1cccc(Cl)c1Cl	14.0	-0.6	-5.5
COc1ccc(S(=O)(=O)N(C)C[C@@H]2OCCCC[C@@H](C)Oc3ccc(NS(=O)(=O)c4ccc(Cl)cc4)cc3C(=O)N([C@H](C)CO)C[C@@H]2C)cc1	93.9*	x	-7.6
COc1cccc(S(=O)(=O)Nc2ccc(C(=O)Nc3ccc4c(c3)OCCO4)cc2)c1	-15.2	3.4	1.9
Cc1ccc(S(=O)(=O)N(C)C[C@H]2Oc3ccc(NC(=O)Nc4ccc(F)cc4)cc3CC(=O)N([C@H](C)CO)C[C@H]2C)cc1	-10.3	-1.8	-4.3
COc1ccc(NC(=O)Nc2cccc3c2O[C@H](CN(C)Cc2ccc(C(F)(F)F)cc2)[C@H](C)CN([C@H](C)CO)C3=O)cc1	3.3	-2.5	x
CS(=O)(=O)N1CCN(c2ccccc2NC(=O)c2ccc(N3CCCCC3)c([N+](=O)[O-])c2)CC1	18.5	-0.7	3.3
Cc1cc(OCC(=O)NCc2ccco2)ccc1Cl	x	x	0.3
CCc1ccc(C(Nc2ccccn2)c2ccc3ccc(C)nc3c2O)cc1 (stereo not given)	110.0*	x	-0.5
Cc1nn(Cc2cccc(Oc3ccccc3)c2)c(C)c1NC(=O)c1nc2ncccn2n1	5.4	2.0	-0.5
C=CCN(C(C)=O)c1nc(C)c(Br)c(OC)n1	13.2	0.9	x
O=C(Cn1nnc(-c2cc(C(F)(F)F)cc(C(F)(F)F)c2)n1)c1ccc(Cl)cc1	19.2	0.5	x
COc1ccc(-c2cc(=O)oc3cc(OC(C(=O)O)c4ccccc4)ccc23)cc1 (stereo not given)	3.0	1.6	-0.8
Cc1ccc(S(=O)(=O)Nc2cccc3c2O[C@H](CN(C)C(=O)Nc2ccc(C(F)(F)F)cc2)[C@H](C)CN([C@H](C)CO)C3=O)cc1	90.3*	-4.5	x
Cc1cc2ncn(CC(O)COc3ccc4cc(Br)ccc4c3)c2cc1C (stereo not given)	u	-4.8	-0.4
Cc1ccc(-c2nn(C)c(=O)c3ccccc23)cc1CNC(=O)CN1C(=O)c2ccccc2C1=O	19.6	-0.5	4.1
COc1ccc(S(=O)(=O)N(C)C[C@H]2Oc3c(NC(=O)c4nc5ccccc5s4)cccc3C(=O)N([C@@H](C)CO)C[C@H]2C)cc1	61.4	x	x
COc1ccccc1OCC(=O)Nc1cccc(-c2nc3ccccc3s2)c1	9.8	1.7	5.3
COc1ccc(Cl)cc1N(CC(=O)Nc1cc(Cl)ccc1Cl)S(C)(=O)=O	1.4	x	-0.7
C[C@@H]1CN([C@H](C)CO)C(=O)Cc2cc(NS(=O)(=O)c3ccc(Cl)cc3)ccc2O[C@H]1CN(C)Cc1ccc(Oc2ccccc2)cc1	112.0*	-2.0	x
COc1c(-c2ccc(O)cc2)oc2cc(O)cc(O)c2c1=O	41.4	-0.1	3.6
O=C(CC1(O)C(=O)Nc2ccc(Cl)cc21)c1ccccn1 (stereo not given)	42.7	0.7	-0.9
C[C@H](CO)N1C[C@H](C)[C@@H](CN(C)C(=O)Nc2ccc(C(F)(F)F)cc2)Oc2ccc(NC(=O)Nc3ccc(C(F)(F)F)cc3)cc2C1=O	104.2*	-5.6	-0.1
C[C@H](CO)N1C[C@H](C)[C@H](CN(C)C(=O)Nc2ccccc2)Oc2ccc(NC(=O)Nc3ccc(C(F)(F)F)cc3)cc2C1=O	103.2*	-3.7	x
Cc1ccc(N(CC(O)Cn2c3ccccc3c3ccccc32)S(C)(=O)=O)cc1 (stereo not given)	43.8	-3.8	-0.9

Compound activity (PubChem BioAssay)
